This passage reports AC50 results from PubChem BioAssay AID2284088 (EPA ToxCast).

Calls of active or inactive are those of the source. How the source made its calls: active means hit-call score of the fitted dose curve at least 0.9, where 1 is the maximum; inactive means score below 0.9.

human FLT4 Receptor Tyrosine Kinase, FLT4 (gene 2324), sequence (P35916 whole entry, looked up): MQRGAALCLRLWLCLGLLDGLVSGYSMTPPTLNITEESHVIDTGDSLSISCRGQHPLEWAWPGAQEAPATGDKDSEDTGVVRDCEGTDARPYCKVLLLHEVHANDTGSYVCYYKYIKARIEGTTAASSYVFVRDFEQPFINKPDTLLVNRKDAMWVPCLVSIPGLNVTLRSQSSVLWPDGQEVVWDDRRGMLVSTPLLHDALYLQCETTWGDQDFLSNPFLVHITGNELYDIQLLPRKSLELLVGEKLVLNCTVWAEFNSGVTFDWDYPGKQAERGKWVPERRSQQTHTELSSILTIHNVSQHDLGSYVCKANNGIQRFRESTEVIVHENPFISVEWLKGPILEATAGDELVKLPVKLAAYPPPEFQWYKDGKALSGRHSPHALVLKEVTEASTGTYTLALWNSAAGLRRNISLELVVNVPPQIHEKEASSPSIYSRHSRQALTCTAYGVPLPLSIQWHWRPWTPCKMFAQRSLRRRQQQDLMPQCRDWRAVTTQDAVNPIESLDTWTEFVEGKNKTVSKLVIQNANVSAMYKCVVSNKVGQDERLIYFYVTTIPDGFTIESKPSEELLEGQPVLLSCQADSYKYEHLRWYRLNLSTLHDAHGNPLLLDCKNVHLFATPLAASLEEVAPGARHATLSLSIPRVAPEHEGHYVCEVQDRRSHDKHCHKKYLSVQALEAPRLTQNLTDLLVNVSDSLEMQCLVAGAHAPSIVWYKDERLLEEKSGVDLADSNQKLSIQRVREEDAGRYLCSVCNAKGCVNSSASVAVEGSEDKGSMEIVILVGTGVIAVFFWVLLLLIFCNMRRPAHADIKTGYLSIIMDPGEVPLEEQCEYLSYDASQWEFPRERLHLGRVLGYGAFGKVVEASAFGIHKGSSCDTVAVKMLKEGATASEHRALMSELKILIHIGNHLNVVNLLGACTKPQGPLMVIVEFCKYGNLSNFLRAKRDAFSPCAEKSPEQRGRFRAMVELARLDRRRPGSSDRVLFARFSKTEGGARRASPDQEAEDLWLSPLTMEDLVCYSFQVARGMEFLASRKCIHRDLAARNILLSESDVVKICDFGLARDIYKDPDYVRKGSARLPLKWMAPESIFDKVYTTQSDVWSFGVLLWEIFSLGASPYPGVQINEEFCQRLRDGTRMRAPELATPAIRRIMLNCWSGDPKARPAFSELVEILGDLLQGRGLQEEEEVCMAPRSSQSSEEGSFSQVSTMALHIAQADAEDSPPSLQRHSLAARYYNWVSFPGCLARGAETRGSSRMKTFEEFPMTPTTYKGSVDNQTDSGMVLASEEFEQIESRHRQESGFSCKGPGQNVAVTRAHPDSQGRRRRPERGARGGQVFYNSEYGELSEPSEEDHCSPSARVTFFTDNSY

This test deals with human FLT4 Receptor Tyrosine Kinase, FLT4 (gene 2324) (UniProt P35916). Description: ERF_FR_ENZ_hFLT4: Eurofins (ERF) Enzymatic Radiometric [Km ATP] KinaseProfiler LeadHunter Assay for human FLT4 Receptor Tyrosine Kinase. On the procedure:
ERF_FR_ENZ_hFLT4 is a biochemical, single-readout assay that uses extracted gene-proteins in a cell-free assay. Measurements were taken 1.5 hour after chemical dosing in a 96-well plate. See FLT4 Human RTK Kinase Enzymatic LANCE Assay [Km ATP], Cerep.ERF_FR_ENZ_hFLT4 is an assay component calculated from the ERF_FR_ENZ_hFLT4 assay. It is designed to measure enzyme activity using a type of enzyme reporter as detected by fluorescence intensity with LANCE technology.Data from the assay component ERF_FR_ENZ_hFLT4 was analyzed at the assay endpoint, ERF_FR_ENZ_hFLT4, in the positive analysis fitting direction relative to DMSO as the negative control and baseline of activity. Using a type of enzyme reporter, loss-of-signal activity can be used to understand changes in enzymatic activity as they relate to gene FLT4. To generalize the intended target to other relatable targets, this assay endpoint is annotated to the kinase intended target family, where the subfamily is receptor tyrosine kinase.
Flt4 (h) is incubated with 8 mM MOPS pH 7.0, 0.2 mM EDTA, 500 uM […], 10 mM MgAcetate and [gamma-33P]-ATP (specific activity and concentration as required). The reaction is initiated by the addition of the Mg/ATP mix. After incubation for 40 minutes at room temperature, the reaction is stopped by the addition of phosphoric acid to a concentration of 0.5%. […]
Broadly, the AC50 is the midpoint of the concentration-response curve, whichever way the signal moves. Turning to `O=C(/C=C/c1ccc(O)cc1)CC(=O)/C=C/c1ccc(O)cc1`, the AC50 was 1.91 µM (active).
